# Compound activity deposited in PubChem by National Center for Advancing Translational Sciences (NCATS).
# A selection: hits, their analogues and other compounds. The true share with any hit is near 10%.
# G9a inh – G9a (human) methyltransferase inhibition; Q96KQ7; G9a H3K9 monomethylation, AlphaScreen, 2 h; Potency, µM (titrated, usually from 102 µM), for the others: at the highest dose activity, negative = inhibition, usual class: inhibitors; actives 8.8% (n = 350,000); AID 504332; note: potency is the fitted concentration of half-maximal effect; % is set by controls: 0 for no effect and ±100 for the full control effect; nearly all actives have a fitted effect of over 75% in size
# Target sequence (Q96KQ7 913-1193 limits assumed): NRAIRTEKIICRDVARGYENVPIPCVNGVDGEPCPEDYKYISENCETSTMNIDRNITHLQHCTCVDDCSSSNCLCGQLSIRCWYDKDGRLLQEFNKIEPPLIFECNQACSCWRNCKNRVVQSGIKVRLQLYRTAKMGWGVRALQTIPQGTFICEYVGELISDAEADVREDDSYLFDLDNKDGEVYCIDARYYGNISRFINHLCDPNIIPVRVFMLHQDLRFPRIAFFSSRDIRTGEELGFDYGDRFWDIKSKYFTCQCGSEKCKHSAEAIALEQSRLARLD
#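 AlphaScreen detection with an anti-monomethyl H3K9 antibody quantified product after a 2 h room-temperature reaction containing 500 nM biotinylated H3K9 peptide, 20 µM SAM and 20 nM enzyme, which had been preincubated 15 min with compound.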
# CtBP-E1A blk – CtBP/E1A binding inhibition; AlphaScreen GST-E1A/His-CtBP binding, 1536-well; stronger effect = lower value; activity change, % (concentration not given with the values); actives 0.49% (n = 340,000); in the data active = activity change below about -65%; inconclusive = mostly about -30% to -63%; note: % is set by controls: 0 for no effect and ±100 for the full control effect
#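 AlphaScreen with 125 nM GST-E1A and 125 nM His-CtBP (5X stocks) in Tris pH 8.0, 300 mM NaCl, BSA, Tween 20, TCEP. Compounds preincubated 2 h at 37 deg C, then glutathione donor/nickel acceptor beads added for 1 h at 37 deg C in dark.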
# Six1-Eya2 inh – inhibitors of human Six1/Eya2 interaction; AlphaScreen GST-Six1/His-Eya2 binding, biochemical; stronger effect = lower value; activity change, % (test concentration not listed); actives 0.56% (n = 360,000); in the data active = activity change below about -65%; inconclusive = mostly about -30% to -63%; note: % is set by controls: 0 for no effect and ±100 for the full control effect
#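 AlphaScreen luminescence read after one hour at 37 °C in darkness. Pin-transferred compounds met GST-Six1 and His-Eya2 protein (5X stock 250 nM/500 nM) plus glutathione donor and Ni-chelate acceptor beads (5X, 50 ug/mL).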
# HP1b binding inh – blocks HP1-beta chromodomain binding to methylated histone tails | AID 540317 | actives 0.56% (n = 390,000) | P83916 | AlphaScreen HP1-beta / biotin-H3K9me3 peptide binding | Potency, µM (doses to about 114 µM), for inactives: at the highest dose activity change, negative = inhibition, actives largely listed as inhibitors; note: potency is the fitted concentration of half-maximal effect; nearly all actives have a fitted effect of over 70% in size
# Target sequence (P83916 whole entry, looked up): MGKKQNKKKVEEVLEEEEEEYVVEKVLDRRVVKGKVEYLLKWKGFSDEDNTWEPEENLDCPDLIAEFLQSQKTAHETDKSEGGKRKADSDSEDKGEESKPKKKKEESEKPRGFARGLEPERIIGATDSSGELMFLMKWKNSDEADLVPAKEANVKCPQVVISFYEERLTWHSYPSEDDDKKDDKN
#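 HP1-beta protein (50 nM final) preincubated 30 min at room temperature with biotinylated H3(1-18)K9me3 peptide (50 nM) in PBS pH 7.4, 0.01% Tween-20, then compound added for 30 min. AlphaScreen streptavidin donor/nickel chelate acceptor beads (10 ug/mL final), 30 min dark, luminescence read.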
# BAZ2B inh – inhibitors of human BAZ2B bromodomain. Q9UIF8. Potency, µM (doses to about 114 µM), without a hit: at the top dose activity change, negative = inhibition, usual class: inhibitors. AlphaScreen BAZ2B-H3K14Ac peptide displacement. AID 504333. actives 4.4% (n = 360,000); note: potency is the fitted concentration of half-maximal effect; % is set by controls: 0 for no effect and ±100 for the full control effect; nearly all actives have a fitted effect of over 60% in size
#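 In this displacement format the biotinylated H3(5-23) peptide acetylated at Lys14 serves as ligand at 50 nM, with BAZ2B at 50 nM in PBS pH 7.4 containing 0.01% Tween-20. Donor and acceptor beads are 10 ug/mL final.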
# JMJD2A Tudor – JMJD2A Tudor domain (human) inhibition | O75164 | Potency, µM (doses to about 114 µM), without a hit: at the top dose activity change, negative = inhibition, most hits filed as inhibitors | AlphaScreen JMJD2A-Tudor / H3K4me3 peptide binding | actives 4.4% (n = 390,000); note: potency is the fitted concentration of half-maximal effect; % is set by controls: 0 for no effect and ±100 for the full control effect; nearly all actives have a fitted effect of over 50% in size
# * = called active by the depositor; ? = inconclusive; / = not tested or not shown; [ ] = remark or other dose. Unless noted, calls come from the whole dose curve; as a rule, active = well fitted inhibition curve with a large enough effect; inconclusive = small, poorly fitted or top-dose-only effect; inactive = no such curve, though single readings can be large or run the other way.
SMILES,G9a inh,CtBP-E1A blk,Six1-Eya2 inh,HP1b binding inh,BAZ2B inh,JMJD2A Tudor
Cc1ccc(Cl)cc1NC(=O)CN1C(=O)CCc2ccccc21,14%[59 µM],/,/,65%,-12%,-5%
Nc1ccc2c(c1)OCCOCCOCCOCCOCCO2,14µM*,-2,-2,50%,-11%,-4%
NCCCCCc1nnc(SCC(=O)c2ccc(Cl)cc2)o1,50µM*,-2,5,26%,0%,-16%
COc1ccc(OCC(=O)Nc2nnc(S(=O)(=O)N3CCc4ccccc43)s2)cc1,0%[59 µM],/,/,32%,-23%,-10%
CCOc1ccc(OCC)c(NC(=O)C2C3C=CC(O3)C2C(=O)NCc2ccco2)c1 (centres undefined),50µM*,-6,-5,-14%,?,?
Cn1cc(/C=N/Nc2ccccc2)c2ccccc21,13µM*,3,-1,?,40µM*,50µM*
Cc1cccc(-c2noc(CN(C(=O)COc3ccc(C(C)C)cc3)C(C)C)n2)c1,31%[59 µM],/,/,58%,18%,13%
O=C(NCc1ccc(F)cc1)c1ccc2c(c1)N(Cc1c(F)cccc1Cl)C(=O)CS2,-4%[59 µM],/,/,18%,1%,-16%
Clc1ccc(CSc2nccn2Cc2ccccc2)cc1,-11%[0.501 µM],-17,-24,-4%,?,3.2µM*
CC1=NN(c2ccccc2)C(=O)/C1=C\c1sccc1C,?,6,7,?,7.1µM*,?
CCCCCn1c(=O)c2ccccc2n2c(CCl)nnc12,4%,-17,19,36%,-14%,-3%
CN(C)c1ccc(Nc2ncnc3sc4c(c23)CCCC4)cc1,?,/,/,22µM*,32µM*,25µM*
CC1CCC2(C1)N=C(Nc1nc3ccccc3o1)NC1=C2C(=O)CCC1 (centres undefined),/,/,/,/,/,56µM*
N#Cc1c(/N=C/c2ccco2)sc2c1CCCCC2,?,?,?,?,35µM*,-19%
CC(=O)c1c(COC(=O)c2cccc(C)c2)nc2ccccc2[n+]1[O-],?,/,-4,11%,-25%,?
COc1ccc(-c2cn3nc(N4CCCC(C(=O)Nc5ccc(C)c(C)c5)C4)sc3n2)cc1 (centres undefined),-33%[59 µM],/,/,-13%,-1%,-29%
CC(CNC(=O)c1ccc2nc(CCc3ccccc3)oc2c1)c1ccccc1 (centres undefined),14%[59 µM],/,/,14%[57 µM],0%,-13%
COc1ccccc1CNc1nc2ccc(C)cc2n2nnnc12,-8%[59 µM],/,/,31%,-5%,-9%
CCOc1cc(/C=C2/C(=N)N3C(=NC2=O)SN=C3S(=O)(=O)CC)ccc1OC(=O)c1ccco1,40µM*,/,-2,-14%[57 µM],-34%,?
CCn1cc(C(=O)O)c(=O)c2cnc(N3CCN(C(=S)NC(=O)c4ccc(Br)cc4)CC3)nc21,/,-1,-2,27%,1%,56µM*
CCc1nnc(NC(=O)C2CCN(C(=O)c3ccco3)CC2)s1,?,4,12,-3%,-11%,-13%
COc1ccccc1C(=O)N/N=C/c1ccc2c(c1)OCO2,8%,-1,2,22%,5%,-3%
NC[C@@H]1O[C@H](C23CC4CC(CC(C4)C2)C3)Cc2c1ccc(O)c2O,16µM*,?,-16,-3%,?,?
Oc1ccc(N=Nc2ccc(Br)cc2)c(O)c1,?,/,-14,-9%,25µM*,-34%
Cc1ccccc1C(=O)Nc1sc2c(c1C(=O)O)CCC2,50µM*,-5,-4,1%,?,-11%
SMILES,G9a inh,CtBP-E1A blk,Six1-Eya2 inh,HP1b binding inh,BAZ2B inh,JMJD2A Tudor
CSc1ccc(NC(=O)NCCCN2CCC(Cc3ccccc3)CC2)cc1,?,/,?,-10%,40µM*,?
Cc1cccc(Nc2cc(C)nc3nc(Cc4ccc(Cl)cc4)nn23)c1,4%[59 µM],/,/,20%,-9%,-32%
COC(=O)C1=NN(N=O)C2(CC(=O)N(c3cc(C)cc(C)c3)C2=O)C1 (centres undefined),14µM*,-12,-3,36%,-2%,?
CCOC(=O)c1c(NC(=O)c2c(C(=O)O)cccc2[N+](=O)[O-])sc2c1CCCC2,8.9µM*,0,-5,?,-24%,?
O=C(NCCc1ccccc1)c1ccc2c(c1)N(Cc1c(F)cccc1Cl)C(=O)CS2,-12%[59 µM],/,/,24%,1%,-12%
Cn1cccc1-c1cc(C(=O)N/N=C/c2cccc(O)c2)[nH]n1,45µM*,16,-27,?,45µM*,?
COc1ccc(/C=C2\SC(=O)N(CC(=O)Nc3cccc(C)c3)C2=O)cc1O,/,-16,-4,34%,-21%,-10%
O=[N+]([O-])c1ccc(N2CCN(CCO)CC2)cc1Sc1ccccn1,-5%,-9,1,1%,-19%,-5%
COc1cccc(C2=NOC(C(=O)Nc3ccc4c(c3)OCO4)C2)c1 (centres undefined),?,-6,-7,31%,-35%,-13%
Cc1ccc(OCCNC(=O)/C=C/c2ccco2)cc1C,/,1,-9,3%,-32%,-22%
NCCCC[C@@H]1NC(=O)c2cc([N+](=O)[O-])cc(I)c2SC[C@@H](C(N)=O)NC(=O)[C@H](CCC(N)=O)NC1=O,8.9µM*,/,1,27%,?,?
O=C(NCC1CCN(c2ccc(S(=O)(=O)N3CCOCC3)cc2)CC1)Nc1ccccc1,18%,16,-2,20%,-3%,1%
Cc1ccc(C)c2c1NC(C(=O)O)C1CC=CC21 (centres undefined),/,/,/,22µM*,/,20µM*
CCN(CC)C(=O)CSC1=N/C(=C/c2ccco2)C(=O)N1c1ccc(OC)c(Cl)c1,25µM*,-2,-12,6%,?,-26%
